Drawing on PubChem BioAssay (EPA / NIEHS), this text covers outcome and AC50 for 39 molecules.

As usually defined, the AC50 is the concentration giving half of the maximal activity seen.

The structures appear in SMILES notation. Several values for one entry are separate records, joined by “and”; a condition that tells them apart may be missing. Equal entries are not always repeated. Where a structure was tested more than once in an assay, its records may differ in their call. Activity calls are given as the source filed them. The calls were made as follows: active = hit-call score of the fitted dose curve at least 0.9, where 1 is the maximum; inactive = score below 0.9.

This assay is described as follows: ATG_SREBP_CIS: Attagene CIS-FACTORIAL HepG2 Assay for human Sterol Regulatory Element Binding (SREBP) (AID 2282962). The note with it: HepG2 Attagene cis-factorial SREBP reporter, mRNA; actives raise or lower the signal. How it is done: ATG_CIS is a cell-based, multiplexed-readout assay that uses HepG2, a human liver cell line, with measurements taken at 24 hours after chemical dosing in a 24-well plate.ATG_SREBP_CIS is one of 52 assay component(s) measured or calculated from the ATG_CIS assay. It is designed to make measurements of mRNA induction, a form of inducible reporter, as detected with fluorescence intensity signals by Reverse transcription polymerase chain reaction (RT-PCR) and Capillary electrophoresis technology.Data from the assay component ATG_SREBP_CIS was analyzed into 1 assay endpoint. This assay endpoint, ATG_SREBP_CIS, was analyzed with bidirectional fitting relative to DMSO as the negative control and baseline of activity. Using a type of inducible reporter, measures of mRNA for gain or loss-of-signal activity can be used to understand the reporter gene at the transcription factor-level as they relate to the gene SREBF1. Furthermore, this assay endpoint can be referred to as a primary readout, because this assay has produced multiple assay endpoints where this one serves a reporter gene function. To generalize the intended target to other relatable targets, this assay endpoint is annotated to the dna binding intended target family, where the subfamily is basic helix-loop-helix leucine zipper.
Human liver HepG2 cells are transiently transfected with multiple reporter transcription units (MRTUs) in 6-well plates using FuGene 6 reagent (Roche; 3 ml FuGene/1 mg DNA). The MRTU constructs are regulated by a cis-regulating element (promoter). […] A major difference between the CIS and TRANS system is that in CIS activities of endogenous TFs are measured, whereas the TRANS assay evaluates changes in activities of exogenous, chimeric NR-Gal4 proteins. […] At the end of 24 hour incubation, total RNA was isolated using TriZol reagent (Invitrogen). The isolated RNA is then reverse-transcribed using oligo(dT) primer and Mo-MLV reverse transcriptase (Invitrogen) with DNAse I (Ambion) treatment for 30 min. The one-tenth of the produced cDNA was amplified by PCR using Taq DNA polymerase (Invitrogen) and two reporter sequence-specific primers. The PCR products were fluorescently labeled by primer extension with 6-arboxyfluorescein (6-FAM) 5'-labeled reporter sequence-specific primer (2 min at 95 C, 20 s at 68 C and 10 min at 72 C) and these products were digested with 5U of HpaI (New England Biolabs) for 2h at 37 C. The fragments were purified using Qiaquick PCR columns (Qiagen), analyzed on an ABI 3130xL genetic analyzer (Applied Biosystems) with peak positions identified by using a set of X-rhodamine (ROX)-labeled MapMarker1000 molecular weight standards (BioVentures). The raw capillary electrophoresis data was processed using Attagraph software (Attagene).
As to `CCOC(=O)CC1(C)OCC(C)O1` (stereo not given), the molecule was classed as inactive.
Take `O=S1(=O)CC(Cl)(Cl)C(Cl)(Cl)C1`: the call was inactive.
Still for that read-out and setting: the result for `CC(O)COCC(C)O` (stereo not given) reads “inactive”.
Still for that read-out and setting: as for `NC(=O)c1c(Cl)cccc1Cl`, the entry is “inactive”; as for `O=[N+]([O-])c1cc(N(CCO)CCO)ccc1NCCO`, “inactive”.
Same read-out and setting: the result for `O=C1OC2(c3ccc(O)cc3Oc3cc(O)ccc32)c2ccccc21` reads “inactive”; that for `CCNC(=S)NCC`, “inactive”; that for `C=C(C)C(N)=O`, “inactive”.
`[Na+]`: the molecule was classed as inactive.
As for `Cc1cc(O)c(C)c(C)c1O`, the call was inactive.
Still for that read-out and setting: as for `C=CC(O)CCCCC` (stereo not given), the entry is “inactive”; as for `CCC(C)(C)C1CCC(OC)CC1` (stereo not given), “inactive”; as for `O=C(O)c1cc2ccccc2cc1O`, “inactive”.
On to `O=C(OCc1ccccc1)c1ccccc1O`, for which the AC50 was 128 µM (active).
Consider `CCCC1CCOC(C)S1` (stereo not given), for which the molecule was classed as inactive.
On the same count and under the same terms, as for `CC(O)CNCC(C)O` (stereo not given), the entry is “inactive”.
Still for that read-out and setting: as for `CCCCCCCCCCCCN1CCOCC1`, the entry is “inactive”; as for `Brc1cc(Br)cc(Br)c1`, “inactive”; as for `C=C(C)C(=O)OCCC[Si](OC)(OC)OC`, “inactive”.
On the same count and under the same terms, the result for `CCC(C)(CCCC(C)C)OC(C)=O` (stereo not given) reads “inactive”.
In the case of `CCCCCCCCCCCCOCCOS(=O)(=O)O`, the result was inactive.
`CCCCC1CCCCC(=O)O1` (stereo not given): the result was inactive.
On the same count and under the same terms, the result for `C=CCOCC(O)CO` (stereo not given) reads “inactive”; that for `CCCCCCCCOC(C)=O`, “inactive”.
Still for that read-out and setting: the result for `CCC=C(C)C=O` reads “inactive”.
For `Cc1cc(O)c2c(c1)C(=O)c1cc(O)cc(O)c1C2=O`, the outcome was inactive.
As to `O=C(c1ccc(OCCN2CCCCC2)cc1)c1c(-c2ccc(O)cc2)sc2cc(O)ccc12`, the molecule was called inactive; the AC50 is 6.38 µM (active) and 2.85 µM (active) and 2.92 µM (active).
As to `CN(C)C(=O)Nc1ccccc1`, the molecule was called inactive.
Still for that read-out and setting: as for `CCCCCCCCCCO[C@@H]1O[C@H](CO)[C@@H](O)[C@H](O)[C@H]1O`, the entry is “inactive”; as for `O=C(O)c1ccc(C(=O)O)c(C(=O)O)c1`, “inactive”.
Same read-out and setting: the result for `CCC(C)COC(=O)CC(C)C` (stereo not given) reads “inactive”; that for `NC(=O)NC(N)=O`, “inactive”.
On the same count and under the same terms, as for `NC(=O)c1cnccn1`, the entry is “inactive”; as for `CCC(C)(C)C1CCC(=O)CC1`, “inactive”.
As for `c1ccc2scnc2c1`, the call was inactive.
The same measure, in the same setting: the result for `CCCc1ccc(O)cc1` reads “inactive”; that for `COC(=O)c1cccc(C(=O)OC)c1`, “inactive”.
On the same count and under the same terms, as for `CC(=O)CC(=O)N(C)C`, the entry is “inactive”.
Still for that read-out and setting: as for `O=S(=O)(O)CCCN1CCOCC1`, the entry is “inactive”.
